PubChem BioAssay AID1159580 (chemical genetic matrix, 2015)
Values joined by “and” are separate entries in the source; they are usually repeats but may differ in a detail not shown here. Identical values can stand only once. The whole screen tested about 5,500 compounds, of which about 2,000 (36%) were called active. Roughly 18% stayed inconclusive and do not appear here. No stated cut-off is given here; in the data, active means normalized growth mostly below about 0.91 (no sharp cut-off); inconclusive means no clear call, values can overlap the other calls; inactive means mostly above about 0.92. The list shows a part of the results.

Assay: chemical genetic growth profiling, strain panel (AID 1159580);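 further: tested at 20 µM; growth read once vehicle control cultures reached saturation at 30 °C; 1 = growth at the plate median or of vehicle wells; lower values mean less growth of the strain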
Details: S. cerevisiae deletion strains, growth OD

Measured: normalized growth

C=CC(C1=CC(=O)C=CC1=O)c1ccccc1 (stereo unspecified)
active: locus YDL134C, strain PPH21, hits give low values 0.863 | locus YDR162C, strain NBP2, hits give low values 0.778 | locus YGL086W, strain mad1, hits give low values 0.927 | locus YGR078C, strain PAC10, hits give low values 0.805 | locus YGR229C, strain SMI1, hits give low values 0.722 | locus YKR001C, strain vps1, hits give low values 0.887 | locus YLR039C, strain RIC1, hits give low values 0.64 | locus YLR262C, strain YPT6, hits give low values 0.551 | locus YLR330W, strain CHS5, hits give low values 0.882 | locus YLR418C, strain cdc73, hits give low values 0.823 | locus YNL233W, strain BNI4, hits give low values 0.815 | locus YNL307C, strain MCK1, hits give low values 0.674 | locus YOR184W, strain ser1, hits give low values 0.811 | locus YPR163C, strain tif3, hits give low values 0.849
inactive: locus YAL021C, strain ccr4, hits give low values 1.01 | locus YAL026C, strain drs2, hits give low values 0.983 | locus YAL030W, strain snc1, hits give low values 1 | locus YBL061C, strain skt5, hits give low values 1 | locus YBR009C, strain hhf1, hits give low values 0.995 | locus YBR021W, strain FUR4, hits give low values 0.982 | locus YBR023C, strain chs3, hits give low values 1.01 | locus YBR171W, strain sec66, hits give low values 1.02 | locus YBR229C, strain ROT2, hits give low values 0.974 | locus YBR231C, strain swc5, hits give low values 1.01 | locus YBR279W, strain paf1, hits give low values 0.993 | locus YCL011C, strain gbp2, hits give low values 1.01 | locus YCL016C, strain dcc1, hits give low values 0.994 | locus YCL029C, strain bik1, hits give low values 1 | locus YCL061C, strain MRC1, hits give low values 0.993 | locus YCL069W, strain vba3, hits give low values 1 | locus YCR088W, strain abp1, hits give low values 1.01 | locus YDL005C, strain med2, hits give low values 1.01 | locus YDL035C, strain GPR1, hits give low values 0.937 | locus YDL040C, strain nat1, hits give low values 0.989 | locus YDL074C, strain BRE1, hits give low values 0.916 | locus YDL101C, strain DUN1, hits give low values 0.96 | locus YDL185W, strain tfp1, hits give low values 0.994 | locus YDL192W, strain arf1, hits give low values 0.956 | locus YDR001C, strain nth1, hits give low values 1.01 | locus YDR069C, strain doa4, hits give low values 1.01 | locus YDR101C, strain arx1, hits give low values 0.977 | locus YDR137W, strain rgp1, hits give low values 0.961 | locus YDR159W, strain sac3, hits give low values 1.03 | locus YDR195W, strain ref2 1.01 | locus YDR297W, strain sur2, hits give low values 0.996 | locus YDR318W, strain mcm21, hits give low values 0.953 | locus YDR334W, strain swr1, hits give low values 1.01 | locus YDR335W, strain msn5, hits give low values 0.999 | locus YDR388W, hits give low values 0.991 | locus YDR392W, strain spt3, hits give low values 0.917 | locus YDR502C, strain sam2, hits give low values 0.95 | locus YEL003W, strain gim4, hits give low values 0.982 | locus YEL037C, strain rad23, hits give low values 1.01 | locus YEL061C, strain CIN8 (second series), hits give low values 1.01 | locus YEL061C, strain CIN8, hits give low values 0.974 | locus YER015W, strain faa2, hits give low values 0.996 | locus YER016W, strain bim1, hits give low values 1 | locus YER110C, hits give low values 0.98 | locus YER111C, strain swi4, hits give low values 1 | locus YER155C, strain BEM2 (second series), hits give low values 0.895 | locus YER155C, strain BEM2, hits give low values 1.01 | locus YER167W, strain BCK2, hits give low values 0.947 | locus YFR010W, strain ubp6, hits give low values 1 | locus YGL078C, strain dbp3, hits give low values 0.995 | locus YGL167C, strain pmr1, hits give low values 1.01 | locus YGL173C, strain kem1, hits give low values 1 | locus YGL227W, strain vid30, hits give low values 1.01 | locus YGL240W, strain doc1, hits give low values 0.964 | locus YGL248W, strain PDE1, hits give low values 0.907 | locus YGL253W, strain hxk2, hits give low values 1.02 | locus YGR135W, strain pre9, hits give low values 0.931 | locus YGR252W, strain gcn5, hits give low values 0.952 | locus YHR013C, strain ard1, hits give low values 1.04 | locus YHR027C, strain rpn1, hits give low values 1.01 | locus YHR030C, strain SLT2, hits give low values 0.984 and 1.06 | locus YHR079C, strain IRE1 (second series), hits give low values 0.98 | locus YHR079C, strain IRE1, hits give low values 1.02 | locus YHR094C, strain hxt1, hits give low values 0.993 | locus YHR129C, strain ARP1, hits give low values 0.957 | locus YHR142W, strain chs7, hits give low values 1.01 | locus YHR200W, strain rpn10, hits give low values 0.963 | locus YIL066C, strain RNR3, hits give low values 0.875 | locus YIL073C, strain SPO22, hits give low values 0.916 | locus YIL125W, strain kgd1, hits give low values 0.998 | locus YIR030C, strain dcg1, hits give low values 0.972 | locus YJL092W, strain hpr5, hits give low values 1.01 | locus YJL095W, strain BCK1 (second series), hits give low values 1.01 | locus YJL095W, strain BCK1, hits give low values 0.891 and 1.06 | locus YJL115W, strain asf1, hits give low values 1.01 | locus YJL129C, strain trk1, hits give low values 1.04 | locus YJL134W, strain LCB3, hits give low values 0.99 | locus YJL154C, strain vps35, hits give low values 0.997 | locus YJL164C, strain tpk1, hits give low values 0.984 | locus YJL166W, strain qcr8, hits give low values 0.991 | locus YJL168C, strain set2, hits give low values 0.992 | locus YJL187C, strain SWE1 (second series), hits give low values 0.937 | locus YJL187C, strain SWE1, hits give low values 1 | locus YJR043C, strain POL32, hits give low values 0.889 | locus YJR066W, strain TOR1, hits give low values 1 | locus YJR075W, strain HOC1, hits give low values 0.929 | locus YKL009W, strain mrt4, hits give low values 0.956 | locus YKL068W, hits give low values 1.05 | locus YKL085W, strain MDH1 (second series), hits give low values 0.978 | locus YKL085W, strain MDH1, hits give low values 0.978 | locus YKL160W, strain elf1, hits give low values 0.987 | locus YKR026C, strain gcn3, hits give low values 1.01 | locus YKR091W, strain srl3, hits give low values 1.01 | locus YLL001W, strain dnm1, hits give low values 0.978 | locus YLL026W, hits give low values 1 | locus YLL041C, strain sdh2, hits give low values 1.01 | locus YLR027C, strain aat2, hits give low values 1.01 | locus YLR058C, strain SHM2, hits give low values 0.958 | locus YLR102C, strain apc9, hits give low values 0.978 | locus YLR113W, strain HOG1, hits give low values 1.02 | locus YLR221C, strain rsa3, hits give low values 0.992 | locus YLR258W, strain gsy2, hits give low values 1.01 | locus YLR262C, strain YPT6 (second series), hits give low values 0.969 | locus YLR268W, strain sec22, hits give low values 0.925 | locus YLR320W, strain mms22, hits give low values 0.983 | locus YLR342W, strain FKS1 (second series), hits give low values 0.794 | locus YLR342W, strain FKS1, hits give low values 1.02 | locus YLR357W, strain rsc2, hits give low values 0.988 | locus YLR370C, strain arc18, hits give low values 1.01 | locus YLR371W, strain rom2, hits give low values 0.973 | locus YLR384C, strain iki3, hits give low values 1.01 | locus YML016C, strain PPZ1, hits give low values 0.976 | locus YML032C, strain rad52, hits give low values 0.965 | locus YML120C, strain ndi1, hits give low values 0.998 | locus YML124C, strain tub3, hits give low values 0.971 | locus YMR058W, strain fet3, hits give low values 1 | locus YMR078C, strain ctf18, hits give low values 0.963 | locus YMR125W, strain sto1, hits give low values 1.02 | locus YMR129W, hits give low values 1 | locus YMR205C, strain PFK2, hits give low values 0.997 | locus YMR223W, strain ubp8, hits give low values 0.971 | locus YMR231W, strain pep5, hits give low values 0.986 | locus YMR263W, strain SAP30, hits give low values 0.966 | locus YMR307W, strain GAS1, hits give low values 0.966 | locus YNL067W, strain RPL9B, hits give low values 0.943 | locus YNL071W, strain lat1, hits give low values 1.01 | locus YNL153C, strain GIM3, hits give low values 0.93 | locus YNL183C, strain NPR1, hits give low values 0.975 | locus YNL209W, strain ssb2, hits give low values 0.996 | locus YNL248C, strain rpa49, hits give low values 0.986 | locus YNL250W, strain rad50, hits give low values 1 | locus YNL271C, strain bni1, hits give low values 0.979 | locus YNL298W, strain CLA4, hits give low values 0.982 | locus YNL322C, strain KRE1 (second series), hits give low values 1.01 | locus YNL322C, strain KRE1, hits give low values 0.945 | locus YNR049C, strain mso1, hits give low values 1.02 | locus YNR052C, strain pop2, hits give low values 0.997 | locus YOL012C, strain htz1 0.678 | locus YOL147C, strain pex11, hits give low values 0.975 | locus YOR001W, strain rrp6, hits give low values 0.997 | locus YOR061W, strain CKA2, hits give low values 0.978 | locus YOR069W, strain VPS5, hits give low values 0.982 | locus YOR070C, strain gyp1, hits give low values 0.981 | locus YOR080W, strain dia2, hits give low values 1 | locus YOR083W, strain WHI5, hits give low values 0.981 | locus YOR106W, strain vam3, hits give low values 0.981 | locus YOR136W, strain idh2, hits give low values 1 | locus YOR144C, strain elg1, hits give low values 0.975 | locus YOR231W, strain MKK1, hits give low values 1.04 | locus YOR265W, strain rbl2, hits give low values 1.02 | locus YOR270C, strain vph1, hits give low values 0.973 | locus YOR290C, strain snf2, hits give low values 0.962 | locus YOR316C, strain cot1, hits give low values 0.993 | locus YPL051W, strain arl3, hits give low values 0.978 | locus YPL078C, strain atp4, hits give low values 0.968 | locus YPL106C, strain sse1, hits give low values 1.02 | locus YPL240C, strain hsp82, hits give low values 1 | locus YPL256C, strain CLN2, hits give low values 1.05 | locus YPR119W, strain clb2, hits give low values 0.975 | locus YPR141C, strain kar3, hits give low values 0.991 | locus YPR167C, strain met16, hits give low values 0.963 | strain wtn01, hits give low values 0.931
